The results in this text go back to PubChem BioAssay (NCI).

Test [1] in a line: NCI Yeast Anticancer Drug Screen. Data for the rad50 strain (AID 155).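 Further: 0% = growth of vehicle-only cultures of the same strain.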 The settings on record: S. cerevisiae rad50 strain growth inhibition, hits give high values. An outline of the steps:
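A DNA repair-deficient yeast mutant serves as the test organism; compound-induced growth inhibition is calculated against vehicle-treated cells.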

Test [2] can be described thus: NCI Yeast Anticancer Drug Screen. Data for the mec2-1 strain (AID 157). The settings on record: S. cerevisiae mec2-1 strain, hits give high values. An outline of the steps: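 Compounds were applied to mec2-1 yeast cells. Their growth was then compared with that of vehicle-treated cultures to give growth inhibition.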
The nature of test [3]: NCI Yeast Anticancer Drug Screen. Data for the sgs1 mgt1 strain (AID 161).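 Further: 0% = growth of cultures given vehicle only.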 The note with it: S. cerevisiae sgs1 mgt1 strain, hits give high values. An outline of the steps: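 Compounds are added to genetically altered yeast, and growth is compared with cultures given vehicle alone to give percent inhibition.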
A short description of test [4]: NCI Yeast Anticancer Drug Screen. Data for the cln2 rad14 strain (AID 165).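 Further: 0% = growth equal to vehicle treated cultures.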 The note with it: S. cerevisiae cln2 rad14 strain, hits give high values. An outline of the steps: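 Strain: cln2 rad14 yeast, altered in cell cycle control and DNA damage repair. Read-out: growth inhibition vs vehicle.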
The nature of test [5]: NCI Yeast Anticancer Drug Screen. Data for the bub3 strain (AID 167). The note with it: S. cerevisiae bub3 mutant strain, hits give high values. An outline of the steps: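 Inhibition values come from growth of compound-treated mutant yeast normalised to vehicle-treated controls.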
Test [6] is described as follows: NCI Yeast Anticancer Drug Screen. Data for the mlh1 rad18 strain (AID 175). The settings on record: S. cerevisiae mlh1 rad18 strain growth inhibition, hits give high values. An outline of the steps:
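A repair-deficient yeast strain is exposed to test compound, and growth is scored relative to vehicle-treated controls.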

[7] abbreviates: at 5.0 µM (retest, dose inferred, filed as 0.5).
Setting [8] is: at 50.0 µM (retest, dose inferred, filed as 5.0).

Compounds without any hit were thinned out: in the full panel of roughly 79,000, 15% have a hit. Unmarked numbers belong to inactive results. Calls of active or inactive are those of the source. No stated cut-off is given here; in the data, active means growth inhibition above about 70%; inactive means the rest.

As for `CC(C)C1/C(=N/O)CC(c2ccccc2)N(N=O)C1c1ccccc1` (stereo not given), the growth inhibition in test [1] (setting [7]) is 10%; in test [1] (setting [8]), 97% (active); in test [1] (at 50.0 µM) it was 82.3% (active); in test [2] (setting [7]), -13%; in test [2] (setting [8]) it was 98% (active); in test [2] (at 50.0 µM), 93% (active). In addition, the growth inhibition in test [3] (setting [7]) was 3%; in test [3] (setting [8]), 98% (active); in test [3] (at 50.0 µM) it was 90.7% (active); in test [4] (setting [7]) it was 15%; in test [4] (setting [8]) it was 96% (active); in test [4] (at 50.0 µM), 87.7% (active). For the same compound, the growth inhibition in test [5] (setting [7]) is 4%; in test [5] (setting [8]) it was 98% (active); in test [5] (at 50.0 µM), 88% (active); in test [6] (setting [7]), -6%; in test [6] (setting [8]), 98% (active); in test [6] (at 50.0 µM) it was 90.3% (active).
Consider `O=C1C=CC(=O)C2C3C=CC(CC3)C12` (stereo not given), for which the growth inhibition is 8% in test [1] (setting [7]); 29% in test [1] (setting [8]); 47.1% in test [1] (at 50.0 µM); 20% in test [2] (setting [7]); 36% in test [2] (setting [8]); 43.6% in test [2] (at 50.0 µM). In addition, the growth inhibition in test [3] (setting [7]) was 10%; in test [3] (setting [8]), 36%; in test [3] (at 50.0 µM), 70.1% (active); in test [4] (setting [7]), 14%; in test [4] (setting [8]) it was 43%; in test [4] (at 50.0 µM), 78.2% (active). Moreover, the growth inhibition in test [5] (setting [7]) was 0%; in test [5] (setting [8]), 23%; in test [5] (at 50.0 µM) it was 92.5% (active); in test [6] (setting [7]), 11%; in test [6] (setting [8]), 39%; in test [6] (at 50.0 µM), 84.6% (active).
For `CCOC(=O)C(=O)CC(=O)C(Br)C(Br)c1ccc(Cl)cc1` (stereo not given), the growth inhibition in test [1] (setting [7]) was 78% (active); in test [1] (setting [8]) it was 99% (active); in test [1] (at 50.0 µM) it was 99.5% (active); in test [2] (setting [7]) it was 85% (active); in test [2] (setting [8]), 99% (active); in test [2] (at 50.0 µM), 99.6% (active). Also, the growth inhibition in test [3] (setting [7]) is 97% (active); in test [3] (setting [8]), 99% (active); in test [3] (at 50.0 µM), 99.4% (active); in test [4] (setting [7]), 69%; in test [4] (setting [8]), 100% (active); in test [4] (at 50.0 µM) it was 99% (active). Besides, the growth inhibition is 92% (active) in test [5] (setting [7]); 99% (active) in test [5] (setting [8]); 99.3% (active) in test [5] (at 50.0 µM); 90% (active) in test [6] (setting [7]); 99% (active) in test [6] (setting [8]); 99.5% (active) in test [6] (at 50.0 µM).
As to `O=C(c1ccc([N+](=O)[O-])cc1)C(Br)C(Br)c1ccnc2ccccc12` (stereo not given), the growth inhibition in test [1] (setting [7]) was 25%; in test [1] (setting [8]), 80% (active); in test [1] (at 50.0 µM), 98.2% (active); in test [2] (setting [7]), 23%; in test [2] (setting [8]), 63%; in test [2] (at 50.0 µM), 99.1% (active). In addition, the growth inhibition in test [3] (setting [7]) was 21%; in test [3] (setting [8]), 91% (active); in test [3] (at 50.0 µM), 98.9% (active); in test [4] (setting [7]), -1%; in test [4] (setting [8]) it was 69%; in test [4] (at 50.0 µM), 96.7% (active). In addition, the growth inhibition in test [5] (setting [7]) is 3%; in test [5] (setting [8]), 86% (active); in test [5] (at 50.0 µM), 98.8% (active); in test [6] (setting [7]) it was 18%; in test [6] (setting [8]) it was 95% (active); in test [6] (at 50.0 µM), 98.8% (active).
`COC(=O)C(=O)C(=O)C1CCCC(c2ccccc2)C1=O` (stereo not given): the growth inhibition in test [1] (setting [7]) is 1%; in test [1] (setting [8]) it was 96% (active); in test [1] (at 50.0 µM), 96.3% (active); in test [2] (setting [7]), 0%; in test [2] (setting [8]) it was 97% (active); in test [2] (at 50.0 µM), 98% (active). Further, the growth inhibition in test [3] (setting [7]) is 1%; in test [3] (setting [8]) it was 53%; in test [3] (at 50.0 µM), 71.6% (active); in test [4] (setting [7]), 2%; in test [4] (setting [8]) it was 98% (active); in test [4] (at 50.0 µM), 94.8% (active). Further, the growth inhibition is -11% in test [5] (setting [7]); 98% (active) in test [5] (setting [8]); 97.8% (active) in test [5] (at 50.0 µM); -10% in test [6] (setting [7]); 97% (active) in test [6] (setting [8]); 96.4% (active) in test [6] (at 50.0 µM).
Consider `O=[N+]([O-])c1ccccc1N=Nc1c(O)[nH]c2cccc(C(F)(F)F)c12`, for which the growth inhibition in test [1] (setting [7]) was 50%; in test [1] (setting [8]) it was 86% (active); in test [1] (at 50.0 µM), 93.9% (active); in test [2] (setting [7]), 52%; in test [2] (setting [8]), 81% (active); in test [2] (at 50.0 µM), 18.5%. For the same compound, the growth inhibition in test [3] (setting [7]) was 60%; in test [3] (setting [8]), 90% (active); in test [3] (at 50.0 µM) it was 83.5% (active); in test [4] (setting [7]), -60%; in test [4] (setting [8]) it was 92% (active); in test [4] (at 50.0 µM), 50.2%. Also, the growth inhibition was 47% in test [5] (setting [7]); 77% (active) in test [5] (setting [8]); 46.5% in test [5] (at 50.0 µM); 84% (active) in test [6] (setting [7]); 97% (active) in test [6] (setting [8]); 95.1% (active) in test [6] (at 50.0 µM).
Regarding `COc1ccc(C(C)c2cc3c(cc2O)OCO3)cc1` (stereo not given), the growth inhibition in test [1] (setting [7]) is 7%; in test [1] (setting [8]) it was 99% (active); in test [1] (at 50.0 µM), 98.5% (active); in test [2] (setting [7]) it was -8%; in test [2] (setting [8]) it was 48%; in test [2] (at 50.0 µM) it was 98.7% (active). In addition, the growth inhibition is -3% in test [3] (setting [7]); 56% in test [3] (setting [8]); 98.8% (active) in test [3] (at 50.0 µM); -23% in test [4] (setting [7]); 58% in test [4] (setting [8]); 97.1% (active) in test [4] (at 50.0 µM). Also, the growth inhibition in test [5] (setting [7]) is -22%; in test [5] (setting [8]) it was 76% (active); in test [5] (at 50.0 µM), 98.5% (active); in test [6] (setting [7]) it was 7%; in test [6] (setting [8]), 97% (active); in test [6] (at 50.0 µM), 98% (active).
Take `CCOC(=O)CCCCCN`: the growth inhibition is 6% in test [1] (setting [7]); 8% in test [1] (setting [8]); -4.55% in test [1] (at 50.0 µM); 1% in test [2] (setting [7]); 2% in test [2] (setting [8]); -7.75% in test [2] (at 50.0 µM). For the same compound, the growth inhibition in test [3] (setting [7]) was 1%; in test [3] (setting [8]) it was 7%; in test [3] (at 50.0 µM), 34.1%; in test [4] (setting [7]), 9%; in test [4] (setting [8]), -2%; in test [4] (at 50.0 µM), -39.5%. Further, the growth inhibition is 2% in test [5] (setting [7]); -4% in test [5] (setting [8]); 1.75% in test [5] (at 50.0 µM); 5% in test [6] (setting [7]); 6% in test [6] (setting [8]); -30.3% in test [6] (at 50.0 µM).
As for `CCC1C(c2ccccc2O)c2cc3c(cc2OC1N1CCOCC1)OCO3` (stereo not given), the growth inhibition was -18% in test [1] (setting [7]); 98% (active) in test [1] (setting [8]); 85.9% (active) in test [1] (at 50.0 µM); -32% in test [2] (setting [7]); 99% (active) in test [2] (setting [8]); 88.3% (active) in test [2] (at 50.0 µM). In addition, the growth inhibition in test [3] (setting [7]) was -42%; in test [3] (setting [8]), 98% (active); in test [3] (at 50.0 µM), 88.2% (active); in test [4] (setting [7]) it was 9%; in test [4] (setting [8]), 99% (active); in test [4] (at 50.0 µM), 88.9% (active). Moreover, the growth inhibition in test [5] (setting [7]) was -50%; in test [5] (setting [8]), 99% (active); in test [5] (at 50.0 µM) it was 88.8% (active); in test [6] (setting [7]), -13%; in test [6] (setting [8]), 98% (active); in test [6] (at 50.0 µM), 91.2% (active).
As to `Nc1ccccc1/C=C1/Sc2cc[nH]c2C1=O`, the growth inhibition in test [1] (setting [7]) was 2%; in test [1] (setting [8]), 5%; in test [1] (at 50.0 µM), 4.9%; in test [2] (setting [7]) it was 1%; in test [2] (setting [8]), -1%; in test [2] (at 50.0 µM), 5.55%. The growth inhibition in test [3] (setting [7]) is -2%; in test [3] (setting [8]), -5%; in test [3] (at 50.0 µM), -15.8%; in test [4] (setting [7]) it was -1%; in test [4] (setting [8]), -3%; in test [4] (at 50.0 µM) it was 3.1%. Also, the growth inhibition is 15% in test [5] (setting [7]); 40% in test [5] (setting [8]); 83.8% (active) in test [5] (at 50.0 µM); 3% in test [6] (setting [7]); 10% in test [6] (setting [8]); -9.8% in test [6] (at 50.0 µM).
